Structures are written as SMILES. Active and inactive are the calls of the source. A call without a number means that no potency is given here. Calls come from the whole dose curve; as a rule, active = well fitted curve in the direction sought with a large enough effect in the repeat runs; inconclusive = weak or mixed curves; inactive = flat fitted curve, though single readings scatter.

A short description of the assay: qHTS assay to test for compound auto fluorescence at 460 nm (blue) in HEK293 cells (AID 720678). To be noted: blue autofluorescence 405/460 nm; series mostly up to 46 µM. In outline: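 Blue-channel (Ex/Em 405/460 nm) intensity measured in HEK293 cultures after overnight compound exposure at 37C; signal expressed relative to triamterene. Cells plated 2,000 per well in 10% dialyzed FBS medium and allowed 4-5 hr to attach.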
For `CNC(=O)c1c(I)c(C(=O)NCC(=O)Nc2c(I)c(C(=O)O)c(I)c(C(=O)NCCO)c2I)c(I)c(N(C)C(C)=O)c1I`, the Potency result is “inactive”.

On to `CCCCCc1ccc(C)cc1O`, for which the Potency result was “inactive”.

For `N#CC(c1ccc(Cl)cc1)c1c(Cl)cc(-n2ncc(=O)[nH]c2=O)cc1Cl` (centres undefined), the Potency entry was “inactive”.

With `CN[C@H]1CCc2cc(OC)c(OC)c(OC)c2-c2ccc(OC)c(=O)cc21`, the Potency result was “inactive”.

As to `COC(=O)C1=C(C#N)NC(C)=C(C(=O)OC(C)C)C1c1cccc([N+](=O)[O-])c1` (centres undefined), the Potency result was “inactive”.

In the case of `C[C@]12C=CC(=O)N[C@@H]1CC[C@@H]1[C@@H]2CC[C@]2(C)[C@@H](C(=O)Nc3cc(C(F)(F)F)ccc3C(F)(F)F)CC[C@@H]12`, the Potency entry was “inactive”.

Consider `CC(=O)Nc1ccc(OC(=O)c2ccccc2O)cc1`, for which the Potency result was “inactive”.

As to `NC(=O)Oc1ccc(Cc2ccccc2)cc1`, the Potency entry is “inactive”.

For the molecule `CCCCCCCN(CC)CCCC(O)c1ccc(NS(C)(=O)=O)cc1` (centres undefined), the Potency entry was “inactive”.

Consider `[O]=[Bi][O]C(=O)[O][Bi]=[O]`, for which the Potency result was “inactive”.

For the molecule `C[C@]12CC[C@@H]3c4ccc(OC(=O)c5ccccc5)cc4CC[C@H]3[C@@H]1CC[C@@H]2O`, the Potency entry was “inactive”.

On to `CCC(=O)O[C@]1(C(=O)CCl)[C@@H](C)C[C@H]2[C@@H]3C[C@H](F)C4=CC(=O)C=C[C@]4(C)[C@@]3(F)[C@@H](O)C[C@@]21C`, for which the Potency entry was “inactive”.

As to `Clc1cc(Cl)c(OCC#CI)cc1Cl`, the Potency entry is “inactive”.

With `CC1=C(C(=O)OCCN(Cc2ccccc2)c2ccccc2)C(c2cccc([N+](=O)[O-])c2)C(P2(=O)OCC(C)(C)CO2)=C(C)N1` (centres undefined), the Potency result was “inactive”.

Take `CCC(C)(C)OC(=O)N[C@@H](Cc1c[nH]c2ccccc12)C(=O)N[C@@H](CCSC)C(=O)N[C@@H](CC(=O)O)C(=O)N[C@@H](Cc1ccccc1)C(N)=O`: the Potency entry was “inactive”.

`C=C[C@]1(C)C[C@@H](OC(=O)CSC(C)(C)CNC(=O)[C@H](N)C(C)C)[C@]2(C)[C@H](C)CC[C@]3(CCC(=O)[C@H]32)[C@@H](C)[C@@H]1O`: the Potency result was “inactive”.

Regarding `C=C1C(=C/C=C2\CCC[C@]3(C)[C@@H]([C@H](C)CCCC(C)(C)O)CC[C@@H]23)C[C@@H](O)C[C@@H]1O`, the Potency entry is “inactive”.

With `CO[C@H]1C=CO[C@@]2(C)Oc3c(C)c(O)c4c(O)c(c(/C=N/N5CCN(C6CCCC6)CC5)c(O)c4c3C2=O)NC(=O)/C(C)=C\C=C[C@H](C)[C@H](O)[C@@H](C)[C@@H](O)[C@@H](C)[C@H](OC(C)=O)[C@@H]1C`, the Potency entry was “inactive”.

As for `O=C(CO)[C@@H](O)[C@H](O)[C@@H](O)C(=O)O`, the Potency entry is “inactive”.

As to `O=C(Nc1ccc(Br)cc1)c1cc(Br)c(Br)s1`, the Potency entry was “inactive”.

Take `CCCOc1ccc2nc(NC(=O)OC)sc2c1`: the Potency entry was “inactive”.

As to `CN1[C@@H]2CC[C@H]1CC(OC(c1ccccc1)c1ccccc1)C2` (some centres undefined), the Potency result was “inactive”.

On to `c1ccc2c(c1)Sc1ccccc1N2CCN1CCCC1`, for which the Potency entry is “inactive”.

Take `C[N+]1(C)[C@@H]2CC(OC(=O)C(O)(c3cccs3)c3cccs3)C[C@H]1[C@@H]1O[C@@H]12` (some centres undefined): the Potency result was “inactive”.

Regarding `CCCCCCCCCCCCCCCC(=O)OC[C@@H](O)[C@H]1OC[C@H](O)[C@H]1O`, the Potency result is “inactive”.

On to `CCC(=O)OCC(=O)[C@@]1(OC(=O)CC)[C@@H](C)C[C@H]2[C@@H]3CCC4=CC(=O)C=C[C@]4(C)[C@@]3(Cl)[C@@H](O)C[C@@]21C`, for which the Potency result is “inactive”.

As for `NC[C@@H]1O[C@H](O[C@H]2[C@@H](O)[C@H](O[C@@H]3[C@@H](O)[C@H](N)C[C@H](N)[C@H]3O[C@H]3O[C@H](CN)[C@@H](O)[C@H](O)[C@H]3N)O[C@@H]2CO)[C@H](N)[C@@H](O)[C@@H]1O`, the Potency entry is “inactive”.

Consider `O=C1/C(=C\c2cccs2)CCC/C1=C\c1cccs1`, for which the Potency result is “inactive”.

As to `CN(C)CCOc1ccccc1Cc1ccccc1` (tested in a mixture with another compound), the Potency result is “inactive”.

Regarding `Cc1cc(-c2ccc(N=Nc3c(S(=O)(=O)O)cc4cc(S(=O)(=O)O)cc(N)c4c3O)c(C)c2)ccc1N=Nc1c(S(=O)(=O)O)cc2cc(S(=O)(=O)O)cc(N)c2c1O`, the Potency entry is “inactive”.

In the case of `O=C(OCc1ccccc1)c1cccnc1`, the Potency entry is “inactive”.

As for `O=C(O)CO.[NH2-].[NH2-].[Pt+2]`, the Potency result was “inactive”.

Turning to `CC(=O)O[C@H]1CC[C@@]2(C)C(=CC[C@@H]3[C@@H]2CC[C@]2(C)C(c4cccnc4)=CC[C@@H]32)C1`, the Potency entry is “inactive”.

Turning to `CCCCC(=O)N(Cc1ccc(-c2ccccc2-c2nn[nH]n2)cc1)[C@@H](C(=O)O)C(C)C`, the Potency result is “inactive”.

Take `CCOc1cc(-c2nccc3cc(OC)c(OC)cc23)cc(OCC)c1OCC`: the Potency result is “inactive”.

Turning to `C=C1CC[C@H](O)CC1=C/C=C1\CCC[C@]2(C)[C@@H]([C@H](C)CC[C@@H](O)C(C)(C)O)CC[C@@H]12`, the Potency result is “inactive”.

Take `CCOC(=O)[C@@H](N)CS`: the Potency entry was “inactive”.

For the molecule `Cn1c(O)c(N=NC(N)=S)c2ccccc21`, the Potency result is “inactive”.

Regarding `CC(/C=C/C=C(\C)C(=O)O[C@@H]1O[C@H](CO[C@@H]2O[C@H](CO)[C@@H](O)[C@H](O)[C@H]2O)[C@@H](O)[C@H](O)[C@H]1O)=C\C=C\C=C(C)\C=C\C=C(/C)C(=O)O[C@@H]1O[C@H](CO[C@@H]2O[C@H](CO)[C@@H](O)[C@H](O)[C@H]2O)[C@@H](O)[C@H](O)[C@H]1O`, the Potency result is “inactive”.

(Values after PubChem BioAssay (Tox21).)
